Test results from publication PMC5700166.
Where a chain is given by its changes, count along the chain named.

Tests used:
Test in all cases: protein-binding microarray (PBM); PBM: ~300 nM protein, 6 mM HEPES pH 7.8, 80 mM KCl, 0.5 mM EDTA, 0.5 mM EGTA, 6% glycerol, 35 ng/ul poly-dIdC, 1% milk, 1 h, room temperature; Ap Aiptasia and Nv Nematostella (sea anemones) / Co Capsaspora / Aq Amphimedon (sponge) / Dm Drosophila / Hu human; RHD is the Rel homology domain; high values mean tight binding
Conditions in all cases: dsDNA, one strand shown
GST-Ap-NF-kB RHD = molecular target: T1, GST-Ap-NF-kB RHD (Exaiptasia pallida (Aiptasia), UniProt A0A913YAJ5 2-422)
T1 sequence: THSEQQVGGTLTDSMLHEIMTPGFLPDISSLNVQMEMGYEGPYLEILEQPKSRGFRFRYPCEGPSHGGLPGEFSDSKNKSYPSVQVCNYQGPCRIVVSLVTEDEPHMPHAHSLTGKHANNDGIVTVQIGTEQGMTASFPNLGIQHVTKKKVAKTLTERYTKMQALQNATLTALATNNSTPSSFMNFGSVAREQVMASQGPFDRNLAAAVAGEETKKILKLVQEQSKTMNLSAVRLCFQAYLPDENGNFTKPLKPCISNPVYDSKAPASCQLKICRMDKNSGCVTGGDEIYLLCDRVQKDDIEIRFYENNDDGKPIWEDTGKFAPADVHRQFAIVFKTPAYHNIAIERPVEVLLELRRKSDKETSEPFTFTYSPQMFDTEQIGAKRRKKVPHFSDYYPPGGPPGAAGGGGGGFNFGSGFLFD

[1] = molecular target: T2, GST-Nv-NF-kB (Cys allele) (Nematostella vectensis, UniProt E5G601 2-411)
T2 sequence: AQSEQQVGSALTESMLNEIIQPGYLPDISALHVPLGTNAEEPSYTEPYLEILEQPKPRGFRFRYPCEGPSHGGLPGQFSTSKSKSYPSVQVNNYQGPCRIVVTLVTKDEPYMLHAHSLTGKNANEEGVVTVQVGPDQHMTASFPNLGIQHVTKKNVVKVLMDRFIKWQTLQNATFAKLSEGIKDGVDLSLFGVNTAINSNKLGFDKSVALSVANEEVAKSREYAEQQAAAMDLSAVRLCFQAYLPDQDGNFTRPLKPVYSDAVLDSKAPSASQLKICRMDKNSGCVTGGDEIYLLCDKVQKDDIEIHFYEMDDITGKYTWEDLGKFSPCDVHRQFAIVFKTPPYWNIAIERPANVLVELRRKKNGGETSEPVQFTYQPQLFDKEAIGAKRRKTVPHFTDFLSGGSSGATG

[2] = molecular target: T3, GST-Nv-NF-kB (Ser allele) (Nematostella vectensis, UniProt A7UNT2 2-411)
T3 sequence: T2 sequence with Q21R, C66S, S207N, E215Q, V217A, E225K, A268E, D399E

GST-Co-NF-kB = molecular target: T4, GST-Co-NF-kB (Capsaspora owczarzaki, UniProt F1ARL5 200-546)
T4 sequence: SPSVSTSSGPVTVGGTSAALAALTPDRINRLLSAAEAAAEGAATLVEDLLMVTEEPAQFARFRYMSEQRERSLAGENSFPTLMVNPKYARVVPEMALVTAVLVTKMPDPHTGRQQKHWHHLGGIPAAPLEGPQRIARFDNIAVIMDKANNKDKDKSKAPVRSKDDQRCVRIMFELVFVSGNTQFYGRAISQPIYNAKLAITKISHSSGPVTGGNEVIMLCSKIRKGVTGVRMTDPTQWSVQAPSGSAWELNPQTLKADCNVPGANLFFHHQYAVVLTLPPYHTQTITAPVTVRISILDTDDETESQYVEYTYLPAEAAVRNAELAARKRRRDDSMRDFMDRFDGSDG

GST-Dm-Relish = molecular target: T5, GST-Dm-Relish (Drosophila melanogaster, UniProt Q94527 99-473)
T5 sequence: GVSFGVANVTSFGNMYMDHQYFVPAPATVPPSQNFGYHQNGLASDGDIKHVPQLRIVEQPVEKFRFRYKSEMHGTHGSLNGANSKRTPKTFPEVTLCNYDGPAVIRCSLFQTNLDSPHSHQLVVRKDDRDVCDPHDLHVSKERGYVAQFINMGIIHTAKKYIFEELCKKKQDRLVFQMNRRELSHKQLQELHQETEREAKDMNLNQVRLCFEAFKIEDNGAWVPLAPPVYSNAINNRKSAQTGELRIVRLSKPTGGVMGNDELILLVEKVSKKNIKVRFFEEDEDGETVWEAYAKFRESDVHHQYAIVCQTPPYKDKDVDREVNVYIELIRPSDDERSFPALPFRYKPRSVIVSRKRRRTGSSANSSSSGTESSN

GST-Aq-NF-kB = molecular target: T6, GST-Aq-NF-kB (Amphimedon queenslandica, UniProt A9Y5G7 2-389)
T6 sequence: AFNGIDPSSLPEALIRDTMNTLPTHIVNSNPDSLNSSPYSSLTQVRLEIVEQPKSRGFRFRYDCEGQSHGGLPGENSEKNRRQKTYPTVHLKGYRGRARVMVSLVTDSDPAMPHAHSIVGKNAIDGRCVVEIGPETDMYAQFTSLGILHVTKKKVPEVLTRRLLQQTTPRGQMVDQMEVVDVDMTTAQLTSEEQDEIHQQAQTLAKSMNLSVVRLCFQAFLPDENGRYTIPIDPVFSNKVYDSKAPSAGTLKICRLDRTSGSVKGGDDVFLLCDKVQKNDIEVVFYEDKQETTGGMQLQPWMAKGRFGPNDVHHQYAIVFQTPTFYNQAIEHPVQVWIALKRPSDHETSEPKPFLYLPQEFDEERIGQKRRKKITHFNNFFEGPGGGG

GST-Hu-p50 = GST-Hu-p50 (Homo sapiens, UniProt P19838 7-356)
Chain of GST-Hu-p50 (P19838 7-356): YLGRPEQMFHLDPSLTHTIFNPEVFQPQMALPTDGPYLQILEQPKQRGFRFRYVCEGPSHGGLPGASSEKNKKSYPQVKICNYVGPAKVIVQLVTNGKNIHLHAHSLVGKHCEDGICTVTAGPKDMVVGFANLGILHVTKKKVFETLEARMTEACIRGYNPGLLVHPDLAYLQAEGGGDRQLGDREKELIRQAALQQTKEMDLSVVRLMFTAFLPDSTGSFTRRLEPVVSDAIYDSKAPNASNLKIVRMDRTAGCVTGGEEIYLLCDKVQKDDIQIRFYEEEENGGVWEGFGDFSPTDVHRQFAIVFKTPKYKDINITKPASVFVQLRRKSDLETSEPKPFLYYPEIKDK

Row | Sequence | binding signal (GST-Ap-NF-kB RHD) | binding signal [1] | binding signal [2] | binding signal (GST-Co-NF-kB) | binding signal (GST-Dm-Relish) | binding signal (GST-Aq-NF-kB) | binding signal (GST-Hu-p50)
1 | CCGATTAACATCACGGAAATCCCTGATGTTAATCGGGTCTTGATTCGCTTGACGCTGCTG | 4.3 z-score | 3.8 z-score | 2.78 z-score | 1.09 z-score | 6.96 z-score | 6.11 z-score | 3.58 z-score
2 | CCGATTAACATCAAAAAAACCCCTGATGTTAATCGGGTCTTGATTCGCTTGACGCTGCTG | 9.17 z-score | 10 z-score | 9.69 z-score | 3.62 z-score | 9.78 z-score | 8.79 z-score | 7.76 z-score
3 | CCGATTAACATCAGGGGAAATGATGATGTTAATCGGGTCTTGATTCGCTTGACGCTGCTG | 5.75 z-score | 6.87 z-score | 9.61 z-score | 7.35 z-score | 2.27 z-score | 4.43 z-score | 5.37 z-score
4 | CCGATTAACATCAAGTTTCCCCATGATGTTAATCGGGTCTTGATTCGCTTGACGCTGCTG | 6.19 z-score | 6.87 z-score | 9.07 z-score | 9.1 z-score | 2.4 z-score | 5.26 z-score | 5.62 z-score
5 | CCGATTAACATCAAGGAAATCCCTGATGTTAATCGGGTCTTGATTCGCTTGACGCTGCTG | 4.83 z-score | 4.91 z-score | 2.74 z-score | 1.77 z-score | 7.71 z-score | 5.91 z-score | 3.79 z-score
6 | CCGATTAACATCAATCCTCCCCCTGATGTTAATCGGGTCTTGATTCGCTTGACGCTGCTG | 5.52 z-score | 4.44 z-score | 5.85 z-score | 8.24 z-score | 2.9 z-score | 4.98 z-score | 4.83 z-score
7 | CCGATTAACATCAGGCATCCCCATGATGTTAATCGGGTCTTGATTCGCTTGACGCTGCTG | 3.84 z-score | 2.84 z-score | 3.73 z-score | 1.82 z-score | 3.01 z-score | 2.63 z-score | 2.9 z-score
8 | CCGATTAACATCAGGGAAACTAATGATGTTAATCGGGTCTTGATTCGCTTGACGCTGCTG | 2.58 z-score | 3.94 z-score | 4.37 z-score | 3.69 z-score | 1.22 z-score | 3.45 z-score | 2.79 z-score
9 | CCGATTAACATCAGGGGAAAAACTGATGTTAATCGGGTCTTGATTCGCTTGACGCTGCTG | 6.41 z-score | 8.02 z-score | 10.3 z-score | 9.24 z-score | 9.62 z-score | 6.72 z-score | 6.32 z-score
10 | CCGATTAACATCAAGGGTATTCCTGATGTTAATCGGGTCTTGATTCGCTTGACGCTGCTG | 5.29 z-score | 5.81 z-score | 4.65 z-score | 1.17 z-score | 7.04 z-score | 5.86 z-score | 4.55 z-score
11 | CCGATTAACATCAGAAATCCCCATGATGTTAATCGGGTCTTGATTCGCTTGACGCTGCTG | 8.63 z-score | 9.17 z-score | 9.84 z-score | 4.52 z-score | 8.03 z-score | 6.3 z-score | 6.99 z-score
12 | CCGATTAACATCAATAATTTCCCTGATGTTAATCGGGTCTTGATTCGCTTGACGCTGCTG | 4.38 z-score | 6.39 z-score | 7.05 z-score | 4.82 z-score | 3.45 z-score | 5.17 z-score | 5 z-score
13 | CCGATTAACATCAGGAATTACCCTGATGTTAATCGGGTCTTGATTCGCTTGACGCTGCTG | 4.56 z-score | 7.58 z-score | 4.97 z-score | 2.62 z-score | 6.61 z-score | 8.34 z-score | 4.51 z-score
14 | CCGATTAACATCATAATCCCCCATGATGTTAATCGGGTCTTGATTCGCTTGACGCTGCTG | 7.75 z-score | 6.81 z-score | 7.45 z-score | 6.17 z-score | 5.67 z-score | 5.96 z-score | 6.67 z-score
15 | CCGATTAACATCAAGGGAGTCCCTGATGTTAATCGGGTCTTGATTCGCTTGACGCTGCTG | 5.78 z-score | 4.59 z-score | 4.3 z-score | 1.18 z-score | 8.56 z-score | 4.92 z-score | 3.72 z-score
16 | CCGATTAACATCACGGGGAATTCTGATGTTAATCGGGTCTTGATTCGCTTGACGCTGCTG | 9.62 z-score | 10.1 z-score | 10.3 z-score | 8.83 z-score | 8.15 z-score | 7.98 z-score | 6.54 z-score
17 | CCGATTAACATCAATCACCCCCCTGATGTTAATCGGGTCTTGATTCGCTTGACGCTGCTG | 4.05 z-score | 4.27 z-score | 4.76 z-score | 4.97 z-score | 4.64 z-score | 5.36 z-score | 4.4 z-score
18 | CCGATTAACATCAGGGGGAACGATGATGTTAATCGGGTCTTGATTCGCTTGACGCTGCTG | 5.18 z-score | 4.82 z-score | 6.18 z-score | 7.4 z-score | 2.42 z-score | 4.16 z-score | 4.41 z-score
19 | CCGATTAACATCACCGTCCCCCCTGATGTTAATCGGGTCTTGATTCGCTTGACGCTGCTG | 4.94 z-score | 4.43 z-score | 4.21 z-score | 5.1 z-score | 4.4 z-score | 4.34 z-score | 4.08 z-score
20 | CCGATTAACATCAGGGGGAATGATGATGTTAATCGGGTCTTGATTCGCTTGACGCTGCTG | 6.17 z-score | 7.14 z-score | 7.16 z-score | 6.6 z-score | 3.1 z-score | 4.98 z-score | 5.4 z-score
21 | CCGATTAACATCAGGGTTTTACCTGATGTTAATCGGGTCTTGATTCGCTTGACGCTGCTG | 2.62 z-score | 3.71 z-score | 4.37 z-score | 2.01 z-score | 6.46 z-score | 6.12 z-score | 3.39 z-score
22 | CCGATTAACATCAGGGAAACCCCTGATGTTAATCGGGTCTTGATTCGCTTGACGCTGCTG | 10.6 z-score | 11.4 z-score | 9.7 z-score | 5.51 z-score | 9.95 z-score | 10 z-score | 6.82 z-score
23 | CCGATTAACATCAACTCTCCCCCTGATGTTAATCGGGTCTTGATTCGCTTGACGCTGCTG | 5.78 z-score | 4.61 z-score | 5.62 z-score | 7.94 z-score | 2.14 z-score | 4.72 z-score | 4.41 z-score
24 | CCGATTAACATCAGGGGATTTTATGATGTTAATCGGGTCTTGATTCGCTTGACGCTGCTG | 10.4 z-score | 11.7 z-score | 12.7 z-score | 4.81 z-score | 9.55 z-score | 8.66 z-score | 8.09 z-score
